# Measured values from ChEMBL document CHEMBL4888484, “Replenishing the malaria drug discovery pipeline: Screening and hit evaluation of the MMV Hit Generation Library 1 (HGL1) against asexual blood stage Plasmodium falciparum ,using a nano luciferase reporter read-out” (2022).
# Out of some 4,800 compounds screened, about 420 (8.8%) showed an effect of 50% or more. The list comes from a sample in which strong results are over-represented; it also holds similar structures and randomly drawn compounds.
# System: Plasmodium falciparum
# Assay: Confirmatory screen in NF54 nanoGlo assay, in single point, at 2uM, 72h
# Type: functional, Erythrocyte
# Conditions: timepoint 72 hour
row,Compound,% Inhibition [%]
1,Cn1c(=O)c2c(ncn2CC(=O)N(Cc2ccccc2)C2CC2)n(C)c1=O,-4
2,c1ccc(N2CCN(CCN[C@H]3CCc4cc5c(cc43)CCC5)CC2)cc1,8
3,O=c1[nH]c2nccnc2c(=O)n1Cc1ccc(F)cc1,-11
4,O=C(NC1CC1)c1nc(C(=O)N2CCN(c3ccccn3)CC2)cs1,-1
5,Cc1ccc(Cn2c(=O)c(C(=O)NCc3ccc4c(c3)OCO4)nn(-c3ccc(C(C)C)cc3)c2=O)cc1,64
6,CN(CCCNC(=O)Cc1n[nH]c(=O)c2ccccc12)Cc1ccccc1,-2
7,Nc1nc(C2CC(N)C2)cc(N2CCC(Oc3ccccc3Cl)CC2)n1 (stereo unspecified),51
8,Cc1ccc(Cn2ccnc2C(=O)Nc2ccccc2)cc1,-15
9,O=C(c1ccoc1)N1CCC[C@H](C(=O)N2CCN(C(c3ccccc3)c3ccccc3)CC2)C1,-1
10,COc1ccc(Nc2nc(C(=O)Nc3ncc(C)s3)cs2)cc1OC,17
11,CC1(C)Oc2cc(S(=O)(=O)NC3CCCCC3)ccc2NC1=O,-14
12,Cc1ccc(CN2CCN(CC(=O)NC3CCCCC3C)C2=O)cc1 (stereo unspecified),-10
13,CC(=O)c1cccc(NC(=O)Cn2c(=O)n(CCc3ccccc3)c(=O)c3ccccc32)c1,7
14,Cc1cc(C)c(NC(=O)OCc2cccc3cccnc23)c(C)c1,83
15,COCCN1C(=O)C[C@H](Nc2ccc3c(c2)CCC3)C1=O,1
16,CC[N+](C)(CC)CCOc1cc(C)c2ccccc2n1,53
17,Cc1nc2sc(C(=O)Nc3ccc4ccccc4c3)c(N)c2c(C)c1C,2
18,Brc1ccc2sncc2c1,-3
19,CCC[C@@]1(C)C(=O)NCCN1Cc1nnc(-c2ccc(Cl)cc2)n1C,-10
20,Cc1nc(N2CCC(c3nc(-c4ccccc4)no3)CC2)c2c(C)noc2n1,54
21,CCc1ccc(CN2CCC[C@H](c3ncc[nH]3)C2)nc1,52
22,COc1ccc(O)c([C@H]2Nc3ccccc3-n3c(-c4ccc(C)cc4)c4c(=O)n(C)c(=O)n(C)c4c32)c1,25

row,Compound,% Inhibition [%]
1,O=C(NC1CCOCC1)c1ccc(-c2ccc(F)c(F)c2F)cn1,6
2,O=C(c1nc(-c2cccs2)cs1)N1CCN(c2ccccc2)CC1,-15
3,Cc1ccccc1-c1nc2cc(NS(=O)(=O)c3ccccc3)ccc2o1,2
4,O=C(CCn1nc(-c2cccc(Cl)c2)ccc1=O)NCc1ccc(F)cc1F,-2
5,Cc1cccc(NC(=O)[C@@H](C#N)C(=O)C2CCC2)c1,0
6,Cc1cc(C)n(-c2c(C)[nH]c3ccccc23)n1,-7
7,Cc1ccc(C(=O)Nc2c(C(N)=O)sc3nc(C(F)F)cc(C4CC4)c23)cc1,-16
8,O=C(O)CC1(NC(=O)c2cc(Oc3ccccc3)ccn2)CCC1,-7
9,CC(=O)c1ccc(NC(=O)Cn2c(-c3ccccc3)nc(C)cc2=O)cc1,4
10,Cc1cccc(Nc2nc(-c3cnc(N4CCN(C)CC4)nc3C)cc(=O)[nH]2)c1,-7
11,CCn1c(=O)c(N2CCN(C(=O)Nc3cccc(C(F)(F)F)c3)CC2)nc2ccccc21,-2
12,Cc1ccc(N2CCCC2)c(C(=O)N2CCN(Cc3c(C)nc4cc(C)ccn34)CC2)c1,3
13,COC(=O)c1ccc(C)c(NC(=O)c2ocnc2C2CC2)c1,2
14,CC(C)(C)c1cc([C@H](c2ccc(Cl)cc2)N2CCCCC2)cc(C(C)(C)C)c1O,2
15,Cc1cc(NC(=O)Cn2c(=O)n(CC(C)C)c(=O)c3sccc32)no1,-13
16,NC(=O)c1ccc(C(F)(F)F)n(C[C@H](O)c2cc(Cl)ccc2Cl)c1=O,63
17,CCOC(=O)N1CCC(NC(=O)c2cn[nH]c2-c2ccc(OCC)c(Cl)c2)CC1,2
18,CC(=O)c1cccc(S(=O)(=O)N2CCN(C(=O)c3ccc4c(c3)CCC4)CC2)c1,2
19,O=C(N1CCCN(c2nc3ccccc3nc2-c2ccccc2)CC1)C(Cl)(Cl)Cl,46
20,CCC(CC)C(=O)Nc1cc(C2CC2)nn1-c1nc(-c2ccccc2)cc(=O)[nH]1,50
21,CCn1cc(-c2nc(-c3ccccc3C)no2)c(=O)c2cc(F)c(N3CCCCC3)cc21,47
22,CNC(=O)N1CCN(c2cc(C)nc(C3CC3)n2)CC1,-18

row,Compound,% Inhibition [%]
1,O=C(Nc1[nH]c(=O)ncc1F)c1cc(F)c(F)cc1Br,95
2,Cc1cc(S(=O)(=O)NC(=O)CCC(C)C)c(C)o1,-7
3,CCCNC(=O)C[C@H](C)CC(=O)NCCc1ccc(OC)c(OC)c1,4
4,CN(CC(=O)N(C)C1CCC(c2ccccc2)CC1)c1cnccn1 (stereo unspecified),-8
5,Cc1ccccc1Nc1c(-c2c[nH]c3ccccc23)nc2ncccn12,1
6,Cc1cccc(OC[C@@H](O)Cn2cnc(C)c(C)c2=O)c1,5
7,COc1ccc(CC(=O)N(c2ccccc2)c2ccccc2)cc1,21
8,CN1CCN(C(=O)[C@H](C(=O)c2ccccc2)n2cc(Cl)ccc2=O)CC1,-9
9,COc1cc(NC(=O)CN2C(=O)N[C@](C)(c3ccc4c(c3)OCCO4)C2=O)c(OC)cc1Cl,2
10,Oc1ccccc1-c1cnc(C(F)(F)F)s1,94
11,COc1ccc(-c2nc(N)s[n+]2-c2ccccc2)cc1,-2
12,CC(=O)c1cccc(NC(=O)c2nonc2C)c1,-11
13,COc1c(O)ccc2c(=O)c3c(O)cc(O)c(OC)c3n(C)c12,-3
14,Cc1ccc(CC(=O)N2CCC(NC(=O)OC(C)(C)C)CC2C)o1 (stereo unspecified),-7
15,CC(C)OC(=O)N1C(=O)c2ccccc2NC1(C(F)(F)F)C(F)(F)F,-22
16,O=C(c1cc(-c2ccccc2)n[nH]1)N1CCC(N2CCc3sccc3C2)CC1,21
17,COc1cc(Cl)c(C)cc1NC(=O)c1nc2cc(C)c(C)cc2n(C)c1=O,-3
18,COc1ccc(-c2cc(C(=O)NC3CCN(C(C)C)CC3)c3ccccc3n2)cc1OC,-7
19,CN(Cc1ccccc1)C(=O)C[C@H]1CCN(C(=O)c2cnccn2)C1,-1
20,CC#CCCC(=O)Nc1ccc(OC)cc1,-5
21,CC1(C)NC(=O)CC[C@@H]1NC1CC(c2cccc(F)c2)C1 (stereo partly specified),5
22,c1csc(-c2noc(Cc3c[nH]c4ccccc34)n2)c1,21
